Assay results published in PubChem BioAssay AID1159580 (chemical genetic matrix, 2015).
Where “and” joins values, the source holds several entries; their conditions need not be identical. Identical values can stand only once. Out of some 5,500 compounds screened, about 2,000 (36%) were called active. Inconclusive results (about 18%) are left out. Rule as the data show it: active = normalized growth mostly below about 0.91 (no sharp cut-off); inconclusive = no clear call, values can overlap the other calls; inactive = mostly above about 0.92. This is one part of the list.

Assay: chemical genetic growth profiling, strain panel (AID 1159580);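 also: tested at 20 µM; growth read once vehicle control cultures reached saturation at 30 °C; 1 = growth at the plate median or of vehicle wells; lower values mean less growth of the strain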
Details: S. cerevisiae deletion strains, growth OD

Measured: normalized growth

COc1ccc(C(=O)c2ccccc2)c(O)c1
inactive: locus YAL013W, strain DEP1, stronger effect = lower value 0.914 | locus YAL021C, strain ccr4, stronger effect = lower value 0.918 | locus YBR021W, strain FUR4, stronger effect = lower value 0.975 | locus YBR229C, strain ROT2, stronger effect = lower value 0.956 | locus YCL029C, strain bik1, stronger effect = lower value 0.92 | locus YDL101C, strain DUN1, stronger effect = lower value 0.963 | locus YDL134C, strain PPH21, stronger effect = lower value 0.949 | locus YDL185W, strain tfp1, stronger effect = lower value 0.908 | locus YDR150W, strain NUM1, stronger effect = lower value 0.934 | locus YEL061C, strain CIN8, stronger effect = lower value 0.939 | locus YGL248W, strain PDE1, stronger effect = lower value 0.944 | locus YGR078C, strain PAC10, stronger effect = lower value 0.859 | locus YHR129C, strain ARP1, stronger effect = lower value 0.936 | locus YIL073C, strain SPO22, stronger effect = lower value 0.75 | locus YJL134W, strain LCB3, stronger effect = lower value 0.945 | locus YJL187C, strain SWE1 (second series), stronger effect = lower value 0.943 | locus YJR043C, strain POL32, stronger effect = lower value 0.879 | locus YJR066W, strain TOR1, stronger effect = lower value 0.835
0.755 (active) and 0.874 (inactive): locus YHR030C, strain SLT2, stronger effect = lower value
active: locus YAL026C, strain drs2, stronger effect = lower value 0.74 | locus YAL030W, strain snc1, stronger effect = lower value 0.841 | locus YBL061C, strain skt5, stronger effect = lower value 0.762 | locus YBR009C, strain hhf1, stronger effect = lower value 0.789 | locus YBR023C, strain chs3, stronger effect = lower value 0.807 | locus YBR171W, strain sec66, stronger effect = lower value 0.769 | locus YBR231C, strain swc5, stronger effect = lower value 0.834 | locus YBR279W, strain paf1, stronger effect = lower value 0.854 | locus YCL011C, strain gbp2, stronger effect = lower value 0.78 | locus YCL016C, strain dcc1, stronger effect = lower value 0.792 | locus YCL061C, strain MRC1, stronger effect = lower value 0.791 | locus YCL069W, strain vba3, stronger effect = lower value 0.779 | locus YCR088W, strain abp1, stronger effect = lower value 0.833 | locus YDL005C, strain med2, stronger effect = lower value 0.903 | locus YDL035C, strain GPR1, stronger effect = lower value 0.855 | locus YDL040C, strain nat1, stronger effect = lower value 0.861 | locus YDL074C, strain BRE1, stronger effect = lower value 0.691 | locus YDL192W, strain arf1, stronger effect = lower value 0.808 | locus YDR001C, strain nth1, stronger effect = lower value 0.863 | locus YDR069C, strain doa4, stronger effect = lower value 0.879 | locus YDR101C, strain arx1, stronger effect = lower value 0.868 | locus YDR137W, strain rgp1, stronger effect = lower value 0.451 | locus YDR159W, strain sac3, stronger effect = lower value 0.671 | locus YDR162C, strain NBP2, stronger effect = lower value 0.671 | locus YDR195W, strain ref2 1.16 [resistant] | locus YDR297W, strain sur2, stronger effect = lower value 0.853 | locus YDR318W, strain mcm21, stronger effect = lower value 0.833 | locus YDR334W, strain swr1, stronger effect = lower value 0.859 | locus YDR335W, strain msn5, stronger effect = lower value 0.758 | locus YDR388W, stronger effect = lower value 0.881 | locus YDR392W, strain spt3, stronger effect = lower value 0.43 | locus YDR502C, strain sam2, stronger effect = lower value 0.804 | locus YEL003W, strain gim4, stronger effect = lower value 0.778 | locus YEL037C, strain rad23, stronger effect = lower value 0.841 | locus YEL061C, strain CIN8 (second series), stronger effect = lower value 0.813 | locus YER015W, strain faa2, stronger effect = lower value 0.752 | locus YER016W, strain bim1, stronger effect = lower value 0.862 | locus YER110C, stronger effect = lower value 0.891 | locus YER111C, strain swi4, stronger effect = lower value 0.797 | locus YER155C, strain BEM2 (second series), stronger effect = lower value 0.24 | locus YER155C, strain BEM2, stronger effect = lower value 0.926 | locus YER167W, strain BCK2, stronger effect = lower value 0.837 | locus YFR010W, strain ubp6, stronger effect = lower value 0.888 | locus YGL078C, strain dbp3, stronger effect = lower value 0.911 | locus YGL086W, strain mad1, stronger effect = lower value 0.828 | locus YGL167C, strain pmr1, stronger effect = lower value 0.772 | locus YGL173C, strain kem1, stronger effect = lower value 0.72 | locus YGL227W, strain vid30, stronger effect = lower value 0.84 | locus YGL240W, strain doc1, stronger effect = lower value 0.609 | locus YGL253W, strain hxk2, stronger effect = lower value 0.686 | locus YGR135W, strain pre9, stronger effect = lower value 0.729 | locus YGR229C, strain SMI1, stronger effect = lower value 0.558 | locus YGR252W, strain gcn5, stronger effect = lower value 0.666 | locus YHR013C, strain ard1, stronger effect = lower value 0.757 | locus YHR027C, strain rpn1, stronger effect = lower value 0.87 | locus YHR079C, strain IRE1 (second series), stronger effect = lower value 0.894 | locus YHR079C, strain IRE1, stronger effect = lower value 0.842 | locus YHR094C, strain hxt1, stronger effect = lower value 0.915 | locus YHR142W, strain chs7, stronger effect = lower value 0.541 | locus YHR200W, strain rpn10, stronger effect = lower value 0.861 | locus YIL066C, strain RNR3, stronger effect = lower value 0.827 | locus YIL125W, strain kgd1, stronger effect = lower value 0.898 | locus YIR030C, strain dcg1, stronger effect = lower value 0.906 | locus YJL092W, strain hpr5, stronger effect = lower value 0.827 | locus YJL095W, strain BCK1 (second series), stronger effect = lower value 0.703 | locus YJL095W, strain BCK1, stronger effect = lower value 0.699 and 0.86 | locus YJL115W, strain asf1, stronger effect = lower value 0.869 | locus YJL129C, strain trk1, stronger effect = lower value 0.649 | locus YJL154C, strain vps35, stronger effect = lower value 0.882 | locus YJL164C, strain tpk1, stronger effect = lower value 0.805 | locus YJL166W, strain qcr8, stronger effect = lower value 0.742 | locus YJL168C, strain set2, stronger effect = lower value 0.913
